# Out of some 5,500 compounds screened, about 2,000 (36%) were called active. Another 18% or so got no clear call; they are omitted. The list shows a part of the results. Values without a mark were called inactive. No stated cut-off is given here; in the data, active means normalized growth mostly below about 0.91 (no sharp cut-off); inconclusive means no clear call, values can overlap the other calls; inactive means mostly above about 0.92.
# Test: chemical genetic growth profiling, strain panel (AID 1159580);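 further: tested at 20 µM; growth read once vehicle control cultures reached saturation at 30 °C; 1 = growth at the plate median or of vehicle wells; lower values mean less growth of the strain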
# Conditions: S. cerevisiae deletion strains, growth OD
structure (smiles),measurement,setting,value
C/C(=C\CO)CC[C@H](C)CCC[C@H](C)CCCC(C)C,normalized growth,"locus YJR066W, strain TOR1, hits give low values",0.98
same,normalized growth,"locus YJR075W, strain HOC1, hits give low values",1.12
same,normalized growth,"locus YKL009W, strain mrt4, hits give low values",1.09
same,normalized growth,"locus YKL068W, hits give low values",1.09 [resistant] (active)
same,normalized growth,"locus YKL085W, strain MDH1 (second series), hits give low values",1.07 [resistant] (active)
same,normalized growth,"locus YKL085W, strain MDH1, hits give low values",1.07 [resistant] (active)
same,normalized growth,"locus YKL160W, strain elf1, hits give low values",0.984
same,normalized growth,"locus YKL190W, strain CNB1, hits give low values",1.05
same,normalized growth,"locus YKR001C, strain vps1, hits give low values",1.19 [resistant] (active)
same,normalized growth,"locus YKR026C, strain gcn3, hits give low values",1.12 [resistant] (active)
same,normalized growth,"locus YKR091W, strain srl3, hits give low values",1.12 [resistant] (active)
same,normalized growth,"locus YLL001W, strain dnm1, hits give low values",1.13 [resistant] (active)
same,normalized growth,"locus YLL026W, hits give low values",1.14 [resistant] (active)
same,normalized growth,"locus YLL041C, strain sdh2, hits give low values",1.13 [resistant] (active)
same,normalized growth,"locus YLR027C, strain aat2, hits give low values",1.12 [resistant] (active)
same,normalized growth,"locus YLR039C, strain RIC1, hits give low values",1.16
same,normalized growth,"locus YLR058C, strain SHM2, hits give low values",1.09
same,normalized growth,"locus YLR102C, strain apc9, hits give low values",1.11 [resistant] (active)
same,normalized growth,"locus YLR113W, strain HOG1, hits give low values",0.959
same,normalized growth,"locus YLR221C, strain rsa3, hits give low values",1.15 [resistant] (active)
same,normalized growth,"locus YLR258W, strain gsy2, hits give low values",1.14 [resistant] (active)
same,normalized growth,"locus YLR262C, strain YPT6 (second series), hits give low values",1.17 [resistant] (active)
same,normalized growth,"locus YLR262C, strain YPT6, hits give low values",1.16
same,normalized growth,"locus YLR268W, strain sec22, hits give low values",1.15 [resistant] (active)
same,normalized growth,"locus YLR320W, strain mms22, hits give low values",0.988
same,normalized growth,"locus YLR330W, strain CHS5, hits give low values",1.1 [resistant] (active)
same,normalized growth,"locus YLR342W, strain FKS1 (second series), hits give low values",1.1
same,normalized growth,"locus YLR342W, strain FKS1, hits give low values",1.09
same,normalized growth,"locus YLR357W, strain rsc2, hits give low values",1.1
same,normalized growth,"locus YLR370C, strain arc18, hits give low values",1.1 [resistant] (active)
same,normalized growth,"locus YLR371W, strain rom2, hits give low values",1.04
same,normalized growth,"locus YLR384C, strain iki3, hits give low values",0.978
same,normalized growth,"locus YLR418C, strain cdc73, hits give low values",1.12
same,normalized growth,"locus YML016C, strain PPZ1, hits give low values",1.05
same,normalized growth,"locus YML032C, strain rad52, hits give low values",1.15 [resistant] (active)
same,normalized growth,"locus YML120C, strain ndi1, hits give low values",1.13 [resistant] (active)
same,normalized growth,"locus YML124C, strain tub3, hits give low values",1.12 [resistant] (active)
same,normalized growth,"locus YMR058W, strain fet3, hits give low values",1.13 [resistant] (active)
same,normalized growth,"locus YMR078C, strain ctf18, hits give low values",1.15 [resistant] (active)
same,normalized growth,"locus YMR125W, strain sto1, hits give low values",1.13 [resistant] (active)
same,normalized growth,"locus YMR129W, hits give low values",1.14 [resistant] (active)
same,normalized growth,"locus YMR205C, strain PFK2, hits give low values",1.08
same,normalized growth,"locus YMR223W, strain ubp8, hits give low values",1.13 [resistant] (active)
same,normalized growth,"locus YMR231W, strain pep5, hits give low values",1.14 [resistant] (active)
same,normalized growth,"locus YMR263W, strain SAP30, hits give low values",1.12 [resistant] (active)
same,normalized growth,"locus YMR307W, strain GAS1, hits give low values",1.1
same,normalized growth,"locus YNL067W, strain RPL9B, hits give low values",1.08
same,normalized growth,"locus YNL071W, strain lat1, hits give low values",1.13 [resistant] (active)
same,normalized growth,"locus YNL153C, strain GIM3, hits give low values",1.13 [resistant] (active)
same,normalized growth,"locus YNL183C, strain NPR1, hits give low values",0.967
same,normalized growth,"locus YNL209W, strain ssb2, hits give low values",1.12 [resistant] (active)
same,normalized growth,"locus YNL233W, strain BNI4, hits give low values",1.07
same,normalized growth,"locus YNL248C, strain rpa49, hits give low values",1.13 [resistant] (active)
same,normalized growth,"locus YNL250W, strain rad50, hits give low values",1.13 [resistant] (active)
same,normalized growth,"locus YNL271C, strain bni1, hits give low values",1.12 [resistant] (active)
same,normalized growth,"locus YNL298W, strain CLA4, hits give low values",1.14 [resistant] (active)
same,normalized growth,"locus YNL307C, strain MCK1, hits give low values",1.14 [resistant] (active)
same,normalized growth,"locus YNL322C, strain KRE1 (second series), hits give low values",1.08
same,normalized growth,"locus YNL322C, strain KRE1, hits give low values",1.07
same,normalized growth,"locus YNR049C, strain mso1, hits give low values",1.11 [resistant] (active)
same,normalized growth,"locus YNR052C, strain pop2, hits give low values",1.14 [resistant] (active)
same,normalized growth,"locus YOL006C, strain TOP1, hits give low values",1.12
same,normalized growth,"locus YOL012C, strain htz1",1.59
same,normalized growth,"locus YOL147C, strain pex11, hits give low values",1.12 [resistant] (active)
same,normalized growth,"locus YOR001W, strain rrp6, hits give low values",1.15 [resistant] (active)
same,normalized growth,"locus YOR061W, strain CKA2, hits give low values",1.1
same,normalized growth,"locus YOR069W, strain VPS5, hits give low values",1.05
same,normalized growth,"locus YOR070C, strain gyp1, hits give low values",1.08 [resistant] (active)
same,normalized growth,"locus YOR080W, strain dia2, hits give low values",0.982
same,normalized growth,"locus YOR083W, strain WHI5, hits give low values",1.14 [resistant] (active)
same,normalized growth,"locus YOR106W, strain vam3, hits give low values",1.15 [resistant] (active)
same,normalized growth,"locus YOR136W, strain idh2, hits give low values",1.15 [resistant] (active)
same,normalized growth,"locus YOR144C, strain elg1, hits give low values",1.13 [resistant] (active)
same,normalized growth,"locus YOR184W, strain ser1, hits give low values",1.15 [resistant] (active)
same,normalized growth,"locus YOR231W, strain MKK1, hits give low values",0.984
same,normalized growth,"locus YOR265W, strain rbl2, hits give low values",1.14 [resistant] (active)
same,normalized growth,"locus YOR270C, strain vph1, hits give low values",1.16
same,normalized growth,"locus YOR290C, strain snf2, hits give low values",1.13 [resistant] (active)
same,normalized growth,"locus YOR316C, strain cot1, hits give low values",1.13 [resistant] (active)
same,normalized growth,"locus YPL051W, strain arl3, hits give low values",1.05
same,normalized growth,"locus YPL055C, strain LGE1, hits give low values",1.05
same,normalized growth,"locus YPL078C, strain atp4, hits give low values",1.12 [resistant] (active)
same,normalized growth,"locus YPL106C, strain sse1, hits give low values",1.15 [resistant] (active)
same,normalized growth,"locus YPL240C, strain hsp82, hits give low values",1.12 [resistant] (active)
same,normalized growth,"locus YPL256C, strain CLN2, hits give low values",0.961
same,normalized growth,"locus YPR119W, strain clb2, hits give low values",1.06
same,normalized growth,"locus YPR141C, strain kar3, hits give low values",1.12 [resistant] (active)
same,normalized growth,"locus YPR163C, strain tif3, hits give low values",1.13 [resistant] (active)
same,normalized growth,"locus YPR167C, strain met16, hits give low values",1.09 [resistant] (active)
same,normalized growth,"strain wtn01, hits give low values",1.12 [resistant] (active)
